# Experimental data from PubChem BioAssay (Tox21).
# Inconclusive results are not listed. Entries that show only a call come without a potency. Calls of active or inactive are those of the source. Calls come from the whole dose curve.
# Test: qHTS assay to identify small molecule agonists of the progesterone receptor (PR) signaling pathway - cell viability counter screen (AID 1346799); note: nearly all actives have a fitted effect of over 45% in size
# Conditions: PR-UAS-bla HEK293T viability, CellTiter-Glo luminescence, 16 h; series mostly up to 92.4 µM
# Text: National Center for Advancing Translational Sciences [NCATS]
# NIH Chemical Genomics Center [NCGC]
# U.S. Environmental Protection Agency [EPA]
# National Institutes of Environmental Health Sciences [NIEHS]
# National Toxicology Program [NTP]
# U.S. Food and Drug Administration [FDA]
# Progesterone receptor (PR), a nuclear hormone receptor, plays an important role in development, metabolic homeostasis and reproduction. It is activated by the steroid hormone progesterone. Endocrine disrupting chemicals (EDCs) and their interactions with steroid hormone receptors like PR causes disruption of normal endocrine function. To identify the compounds that stimulate PR signaling, a PR-UAS-bla GripTite cell line i.e. PR-UAS-bla HEK293T (Invitrogen, Carlsbad, CA, USA) containing a beta-lactamase reporter gene under the control of an UAS response element was used to screen Tox21 10K compound library. The cytotoxicity of the Tox21 compound library against the PR-bla cell line was tested in parallel by measuring the cell viability using CellTiter-Glo assay in the same wells.
# Tox21 Assay Protocol Summary:
# PR-UAS-bla HEK293T cells were dispensed at 3,000 cells/5 uL of assay medium containing 2% charcoal stripped FBS per well into black wall/clear-bottom 1536-well plates using a Multidrop Combi (ThermoFisher Scientific, Waltham, MA) dispenser. After the assay plates were incubated at a 37C and 5% CO2 for 6 hr, 23 nL of compounds dissolved in DMSO, positive controls or DMSO only was transferred to the assay plate by a Pintool station (Kalypsys, San Diego, CA). The plates were incubated at 37C and 5% CO2 for 16 hr. Then 1 uL of LiveBLAzer B/G FRET substrate was added using a Flying Reagent Dispenser (FRD, Aurora Discovery, San Diego, CA), the plates were incubated at room temperature for 2 hours, and fluorescence intensity was measured by an Envision plate reader (PerkinElmer, Shelton, CT). For cell viability readout that measures cytotoxicity, 4 uL/well of CellTiter-Glo reagent was added into the assay plates using a FRD. After 30 min incubation at room temperature, the luminescence intensity in the plates was measured using a ViewLux (PerkinElmer) plate reader.
row,SMILES,Potency
1,CC(C)[N+](C)(CCC(C(N)=O)(c1ccccc1)c1ccccc1)C(C)C,inactive
2,C=CCCC#N,inactive
3,CCCOC(=O)c1cncn1C(C)c1ccccc1 (stereo not given),inactive
4,NC1(c2ccccc2)CCCCC1,inactive
5,CCCCCCC1CCOC1=O (stereo not given),inactive
6,COc1ccc(C=O)cc1O,inactive
7,CCOC(=O)c1ncn2c1CN(C)C(=O)c1c(I)cccc1-2,inactive
8,CCOC(=O)C(Cl)Cc1cc(-n2nc(C)n(C(F)F)c2=O)c(F)cc1Cl (stereo not given),inactive
9,ClCOCCl,inactive
10,CCC(C)(C#N)N=NC(C)(C#N)CC (stereo not given),inactive
11,CNC(=O)Oc1ccccc1C(C)C,inactive
12,CS(=O)(=O)c1ccc(C(=O)C2C(=O)CCCC2=O)c(Cl)c1COCC(F)(F)F,inactive
13,COC(=O)c1ccc(CBr)cc1,inactive
14,CCOc1cc(OP(=S)(OC)OC)nc(CC)n1,inactive
15,C=CCN1CC[C@]23CCCC[C@H]2[C@H]1Cc1ccc(O)cc13,inactive
16,C=CC(=O)OCCN(C)C,inactive
17,C[C@H](N)C(=O)c1ccccc1,inactive
18,C1CN2CCC1CC2,inactive
19,COc1cccc(C=O)c1,inactive
20,CCC(CC)(CNC(=O)CCCO)c1cccc(OC)c1,inactive

row,SMILES,Potency
1,[O-][Br+2]([O-])O,inactive
2,N=C(N)[Se],inactive
3,CN(C)C(=O)Oc1cc(OC(=O)N(C)C)cc(C(O)CNC(C)(C)C)c1 (stereo not given),inactive
4,CC(=O)CN(CC(C)=O)N=O,inactive
5,COc1cc(CC(C)N)cc(OC)c1OC (stereo not given),inactive
6,CCCCS(=O)(=O)Cl,inactive
7,O=CCCl,inactive
8,CCOC(=O)COc1ccc(Cl)cc1Cl,inactive
9,Cn1c(N)nc2c3cccnc3ccc21,inactive
10,O=[N+]([O-])c1cccc(CCl)c1,inactive
11,OCC(Cl)CCl (stereo not given),inactive
12,Cn1c(CCCC(=O)O)nc2cc(N(CCCl)CCCl)ccc21,inactive
13,CCOP(=O)(CN(CCO)CCO)OCC,inactive
14,CCNP(=S)(OC)O/C(C)=C/C(=O)OC(C)C (stereo not given),inactive
15,CC(C)(C)C(=O)C(Cl)Cl,inactive
16,Cc1ccc(-c2nc3ccc(C)cn3c2CC(=O)N(C)C)cc1,inactive
17,NCC1(CC(=O)O)CCCCC1,inactive
18,CC[C@H](O)C(C[C@H](C)N(C)C)(c1ccccc1)c1ccccc1,inactive
19,Cc1cc(OC(=O)N(C)C)nn1C(=O)N(C)C,inactive
20,COc1cccc([C@@]2(O)CCCC[C@@H]2CN(C)C)c1,inactive
